Data taken from the supplement of paper PMC7411054.
Counter-ions that a name gives are not always drawn.

Key:
Assay in all cases: phenotypically active (imaging signature differs from DMSO and reproducible) at any of 0.3-9 uM (binary (1 = active, 0 = inactive)); higher = active
Conditions in all cases: treatment time: 24 h
A549-ACTB-RAB5A = tested on: A549-ACTB-RAB5A
How it was run: (§1)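 Fifteen reporter lines derived from A549, HepG2 and WPMY1 cells by gene editing, carrying BFP for segmentation plus GFP and RFP/FusionRed markers, were exposed to 0.3, 1, 3 or 9 µM for 24 h in four wells each and imaged live. Live-cell features from each well were normalised to solvent control wells. A well set counted as deviating when ≥3 of 4 wells lay beyond the 95th percentile of control Euclidean distances, and as reproducible when the median replicate Pearson correlation exceeded the 95th percentile of non-replicates. Phenotypic activity was assigned only when both criteria were met.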

A549-CANX-COX4 = tested on: A549-CANX-COX4
How it was run: as §1

A549-GM130-SQSTM1 = tested on: A549-GM130-SQSTM1
How it was run: as §1

A549-TP53BP1-CLTA = tested on: A549-TP53BP1-CLTA
How it was run: as §1

A549-TUBA1B-RELA = tested on: A549-TUBA1B-RELA
How it was run: as §1

HepG2-ACTB-RAB5A = tested on: HepG2-ACTB-RAB5A
How it was run: as §1

HepG2-CANX-COX4 = tested on: HepG2-CANX-COX4
How it was run: as §1

HepG2-GM130-SQSTM1 = tested on: HepG2-GM130-SQSTM1
How it was run: as §1

HepG2-TP53BP1-CLTA = tested on: HepG2-TP53BP1-CLTA
How it was run: as §1

HepG2-TUBA1B-RELA = tested on: HepG2-TUBA1B-RELA
How it was run: as §1

WPMY1-ACTB-RAB5A = tested on: WPMY1-ACTB-RAB5A
How it was run: as §1

WPMY1-CANX-COX4 = tested on: WPMY1-CANX-COX4
How it was run: as §1

WPMY1-GM130-SQSTM1 = tested on: WPMY1-GM130-SQSTM1
How it was run: as §1

WPMY1-TP53BP1-CLTA = tested on: WPMY1-TP53BP1-CLTA
How it was run: as §1

WPMY1-TUBA1B-RELA = tested on: WPMY1-TUBA1B-RELA
How it was run: as §1

Measured: phenotypically active

NCCNS(=O)(=O)c1ccc(Cl)c2ccncc12 [CKI 7 dihydrochloride]
inactive: A549-ACTB-RAB5A 0 | A549-CANX-COX4 0 | A549-GM130-SQSTM1 0 | A549-TP53BP1-CLTA 0 | A549-TUBA1B-RELA 0 | HepG2-ACTB-RAB5A 0 | HepG2-CANX-COX4 0 | HepG2-GM130-SQSTM1 0 | HepG2-TP53BP1-CLTA 0 | HepG2-TUBA1B-RELA 0 | WPMY1-ACTB-RAB5A 0 | WPMY1-CANX-COX4 0 | WPMY1-GM130-SQSTM1 0 | WPMY1-TP53BP1-CLTA 0 | WPMY1-TUBA1B-RELA 0

COC(=O)/C=C/c1cccc(N(Cc2ccc(-c3ccc(N(C)C)cc3)cc2)C(=O)C2CCCCC2)c1 [fexaramine]
inactive: A549-ACTB-RAB5A 0 | A549-CANX-COX4 0 | A549-GM130-SQSTM1 0 | A549-TP53BP1-CLTA 0 | A549-TUBA1B-RELA 0 | HepG2-ACTB-RAB5A 0 | HepG2-CANX-COX4 0 | HepG2-GM130-SQSTM1 0 | HepG2-TP53BP1-CLTA 0 | HepG2-TUBA1B-RELA 0 | WPMY1-ACTB-RAB5A 0 | WPMY1-CANX-COX4 0 | WPMY1-GM130-SQSTM1 0 | WPMY1-TP53BP1-CLTA 0 | WPMY1-TUBA1B-RELA 0

CN1CCN2c3ncccc3Cc3ccccc3C2C1 (stereo not given) [Mirtazapine]
inactive: A549-ACTB-RAB5A 0 | A549-CANX-COX4 0 | A549-GM130-SQSTM1 0 | A549-TP53BP1-CLTA 0 | A549-TUBA1B-RELA 0 | HepG2-ACTB-RAB5A 0 | HepG2-CANX-COX4 0 | HepG2-GM130-SQSTM1 0 | HepG2-TP53BP1-CLTA 0 | HepG2-TUBA1B-RELA 0 | WPMY1-ACTB-RAB5A 0 | WPMY1-CANX-COX4 0 | WPMY1-GM130-SQSTM1 0 | WPMY1-TP53BP1-CLTA 0 | WPMY1-TUBA1B-RELA 0

Cc1c(F)cc(C(=O)NC2CC2)cc1-c1ccc(C(=O)NCC(C)(C)C)cn1 [losmapimod]
inactive: A549-ACTB-RAB5A 0 | A549-CANX-COX4 0 | A549-GM130-SQSTM1 0 | A549-TP53BP1-CLTA 0 | A549-TUBA1B-RELA 0 | HepG2-ACTB-RAB5A 0 | HepG2-CANX-COX4 0 | HepG2-GM130-SQSTM1 0 | HepG2-TP53BP1-CLTA 0 | HepG2-TUBA1B-RELA 0 | WPMY1-ACTB-RAB5A 0 | WPMY1-CANX-COX4 0 | WPMY1-GM130-SQSTM1 0 | WPMY1-TP53BP1-CLTA 0 | WPMY1-TUBA1B-RELA 0

Cc1nc2c(O)cccc2c(=O)[nH]1
inactive: A549-ACTB-RAB5A 0 | A549-CANX-COX4 0 | A549-GM130-SQSTM1 0 | A549-TP53BP1-CLTA 0 | A549-TUBA1B-RELA 0 | HepG2-ACTB-RAB5A 0 | HepG2-CANX-COX4 0 | HepG2-GM130-SQSTM1 0 | HepG2-TP53BP1-CLTA 0 | HepG2-TUBA1B-RELA 0 | WPMY1-ACTB-RAB5A 0 | WPMY1-CANX-COX4 0 | WPMY1-GM130-SQSTM1 0 | WPMY1-TP53BP1-CLTA 0 | WPMY1-TUBA1B-RELA 0

N[C@@H](C(=O)O)c1ccc(C(=O)O)c(C(=O)O)c1
inactive: A549-ACTB-RAB5A 0 | A549-CANX-COX4 0 | A549-GM130-SQSTM1 0 | A549-TP53BP1-CLTA 0 | A549-TUBA1B-RELA 0 | HepG2-ACTB-RAB5A 0 | HepG2-CANX-COX4 0 | HepG2-GM130-SQSTM1 0 | HepG2-TP53BP1-CLTA 0 | HepG2-TUBA1B-RELA 0 | WPMY1-ACTB-RAB5A 0 | WPMY1-CANX-COX4 0 | WPMY1-GM130-SQSTM1 0 | WPMY1-TP53BP1-CLTA 0 | WPMY1-TUBA1B-RELA 0

CCCCC1=NC2(CCCC2)C(=O)N1Cc1ccc(-c2ccccc2-c2nnn[nH]2)cc1 [irbesartan]
inactive: A549-ACTB-RAB5A 0 | A549-CANX-COX4 0 | A549-GM130-SQSTM1 0 | A549-TP53BP1-CLTA 0 | A549-TUBA1B-RELA 0 | HepG2-ACTB-RAB5A 0 | HepG2-CANX-COX4 0 | HepG2-GM130-SQSTM1 0 | HepG2-TP53BP1-CLTA 0 | HepG2-TUBA1B-RELA 0 | WPMY1-ACTB-RAB5A 0 | WPMY1-CANX-COX4 0 | WPMY1-GM130-SQSTM1 0 | WPMY1-TP53BP1-CLTA 0 | WPMY1-TUBA1B-RELA 0

CCCN(CCC)CCc1cccc2c1CC(=O)N2 [ropinirole]
inactive: A549-ACTB-RAB5A 0 | A549-CANX-COX4 0 | A549-GM130-SQSTM1 0 | A549-TP53BP1-CLTA 0 | A549-TUBA1B-RELA 0 | HepG2-ACTB-RAB5A 0 | HepG2-CANX-COX4 0 | HepG2-GM130-SQSTM1 0 | HepG2-TP53BP1-CLTA 0 | HepG2-TUBA1B-RELA 0 | WPMY1-ACTB-RAB5A 0 | WPMY1-CANX-COX4 0 | WPMY1-GM130-SQSTM1 0 | WPMY1-TP53BP1-CLTA 0 | WPMY1-TUBA1B-RELA 0

CNNCc1ccc(C(=O)NC(C)C)cc1 [procarbazine]
inactive: A549-ACTB-RAB5A 0 | A549-CANX-COX4 0 | A549-GM130-SQSTM1 0 | A549-TP53BP1-CLTA 0 | A549-TUBA1B-RELA 0 | HepG2-ACTB-RAB5A 0 | HepG2-CANX-COX4 0 | HepG2-GM130-SQSTM1 0 | HepG2-TP53BP1-CLTA 0 | HepG2-TUBA1B-RELA 0 | WPMY1-ACTB-RAB5A 0 | WPMY1-CANX-COX4 0 | WPMY1-GM130-SQSTM1 0 | WPMY1-TP53BP1-CLTA 0 | WPMY1-TUBA1B-RELA 0

Cc1[nH]c(=O)c(C#N)cc1-c1ccncc1 [Milrinone]
inactive: A549-ACTB-RAB5A 0 | A549-CANX-COX4 0 | A549-GM130-SQSTM1 0 | A549-TP53BP1-CLTA 0 | A549-TUBA1B-RELA 0 | HepG2-ACTB-RAB5A 0 | HepG2-CANX-COX4 0 | HepG2-GM130-SQSTM1 0 | HepG2-TP53BP1-CLTA 0 | HepG2-TUBA1B-RELA 0 | WPMY1-ACTB-RAB5A 0 | WPMY1-CANX-COX4 0 | WPMY1-GM130-SQSTM1 0 | WPMY1-TP53BP1-CLTA 0 | WPMY1-TUBA1B-RELA 0

Cc1c(-c2ccccc2)oc2c(C(=O)OCCN3CCCCC3)cccc2c1=O [flavoxate]
inactive: A549-ACTB-RAB5A 0 | A549-CANX-COX4 0 | A549-GM130-SQSTM1 0 | A549-TP53BP1-CLTA 0 | A549-TUBA1B-RELA 0 | HepG2-ACTB-RAB5A 0 | HepG2-CANX-COX4 0 | HepG2-GM130-SQSTM1 0 | HepG2-TP53BP1-CLTA 0 | HepG2-TUBA1B-RELA 0 | WPMY1-ACTB-RAB5A 0 | WPMY1-CANX-COX4 0 | WPMY1-GM130-SQSTM1 0 | WPMY1-TP53BP1-CLTA 0 | WPMY1-TUBA1B-RELA 0
